Source: the supplement of paper PMC10849652
Of roughly 7,900 targets only a part is listed; those with a hit were picked by preference. About 0.6% of all pairs of compound and target were hits. Unmarked numbers belong to inactive results.

Chain of UniProt Q8NBN7 (Q8NBN7 whole entry, looked up): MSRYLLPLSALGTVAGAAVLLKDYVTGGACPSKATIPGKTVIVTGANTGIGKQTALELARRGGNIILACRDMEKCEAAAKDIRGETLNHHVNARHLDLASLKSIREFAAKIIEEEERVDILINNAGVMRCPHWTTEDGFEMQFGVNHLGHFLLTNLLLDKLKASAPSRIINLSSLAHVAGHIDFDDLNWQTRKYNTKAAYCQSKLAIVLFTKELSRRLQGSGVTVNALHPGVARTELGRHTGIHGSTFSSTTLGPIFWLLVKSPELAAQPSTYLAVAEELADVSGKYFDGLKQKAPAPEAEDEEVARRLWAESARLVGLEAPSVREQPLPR
Chain of UniProt Q8N5L8 (Q8N5L8 whole entry, looked up): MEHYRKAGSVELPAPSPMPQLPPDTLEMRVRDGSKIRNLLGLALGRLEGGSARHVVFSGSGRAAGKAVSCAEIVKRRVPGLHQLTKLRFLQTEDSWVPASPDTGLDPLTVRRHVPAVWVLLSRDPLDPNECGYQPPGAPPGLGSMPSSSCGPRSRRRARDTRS
Chain of UniProt P63208 (P63208 whole entry, looked up): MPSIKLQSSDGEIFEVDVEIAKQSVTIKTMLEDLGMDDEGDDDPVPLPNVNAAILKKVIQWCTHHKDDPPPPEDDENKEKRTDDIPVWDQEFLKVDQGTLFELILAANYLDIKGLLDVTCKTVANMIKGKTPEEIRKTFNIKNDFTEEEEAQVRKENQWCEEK
Chain of UniProt Q15050 (Q15050 whole entry, looked up): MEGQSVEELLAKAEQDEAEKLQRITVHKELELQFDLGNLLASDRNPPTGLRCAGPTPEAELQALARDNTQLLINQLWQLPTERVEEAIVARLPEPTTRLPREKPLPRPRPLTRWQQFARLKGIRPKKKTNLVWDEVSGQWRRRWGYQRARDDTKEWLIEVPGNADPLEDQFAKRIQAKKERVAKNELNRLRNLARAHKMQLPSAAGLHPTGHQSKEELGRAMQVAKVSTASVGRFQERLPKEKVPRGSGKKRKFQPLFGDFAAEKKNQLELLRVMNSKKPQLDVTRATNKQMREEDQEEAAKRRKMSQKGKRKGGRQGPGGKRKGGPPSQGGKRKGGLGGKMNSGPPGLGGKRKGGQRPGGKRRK
Chain of UniProt Q13546 (Q13546 whole entry, looked up): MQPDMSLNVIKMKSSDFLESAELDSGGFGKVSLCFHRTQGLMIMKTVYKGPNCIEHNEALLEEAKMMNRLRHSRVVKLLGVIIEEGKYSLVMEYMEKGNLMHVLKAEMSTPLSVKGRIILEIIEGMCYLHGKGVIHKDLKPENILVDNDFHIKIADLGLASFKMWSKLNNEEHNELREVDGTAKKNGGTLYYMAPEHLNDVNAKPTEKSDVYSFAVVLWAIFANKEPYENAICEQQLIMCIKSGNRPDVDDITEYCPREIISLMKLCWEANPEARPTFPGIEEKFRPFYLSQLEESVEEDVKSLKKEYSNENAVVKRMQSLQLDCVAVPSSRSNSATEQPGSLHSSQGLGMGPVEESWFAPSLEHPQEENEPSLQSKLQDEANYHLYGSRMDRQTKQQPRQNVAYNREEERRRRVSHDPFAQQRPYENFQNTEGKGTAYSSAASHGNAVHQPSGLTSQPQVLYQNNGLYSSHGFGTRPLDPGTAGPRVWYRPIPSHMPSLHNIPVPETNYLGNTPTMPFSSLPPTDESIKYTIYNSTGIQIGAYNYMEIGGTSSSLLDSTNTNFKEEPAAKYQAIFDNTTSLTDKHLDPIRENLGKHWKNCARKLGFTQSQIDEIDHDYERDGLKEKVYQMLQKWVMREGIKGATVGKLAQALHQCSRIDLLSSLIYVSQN
Chain of UniProt P49792 (P49792 whole entry, looked up): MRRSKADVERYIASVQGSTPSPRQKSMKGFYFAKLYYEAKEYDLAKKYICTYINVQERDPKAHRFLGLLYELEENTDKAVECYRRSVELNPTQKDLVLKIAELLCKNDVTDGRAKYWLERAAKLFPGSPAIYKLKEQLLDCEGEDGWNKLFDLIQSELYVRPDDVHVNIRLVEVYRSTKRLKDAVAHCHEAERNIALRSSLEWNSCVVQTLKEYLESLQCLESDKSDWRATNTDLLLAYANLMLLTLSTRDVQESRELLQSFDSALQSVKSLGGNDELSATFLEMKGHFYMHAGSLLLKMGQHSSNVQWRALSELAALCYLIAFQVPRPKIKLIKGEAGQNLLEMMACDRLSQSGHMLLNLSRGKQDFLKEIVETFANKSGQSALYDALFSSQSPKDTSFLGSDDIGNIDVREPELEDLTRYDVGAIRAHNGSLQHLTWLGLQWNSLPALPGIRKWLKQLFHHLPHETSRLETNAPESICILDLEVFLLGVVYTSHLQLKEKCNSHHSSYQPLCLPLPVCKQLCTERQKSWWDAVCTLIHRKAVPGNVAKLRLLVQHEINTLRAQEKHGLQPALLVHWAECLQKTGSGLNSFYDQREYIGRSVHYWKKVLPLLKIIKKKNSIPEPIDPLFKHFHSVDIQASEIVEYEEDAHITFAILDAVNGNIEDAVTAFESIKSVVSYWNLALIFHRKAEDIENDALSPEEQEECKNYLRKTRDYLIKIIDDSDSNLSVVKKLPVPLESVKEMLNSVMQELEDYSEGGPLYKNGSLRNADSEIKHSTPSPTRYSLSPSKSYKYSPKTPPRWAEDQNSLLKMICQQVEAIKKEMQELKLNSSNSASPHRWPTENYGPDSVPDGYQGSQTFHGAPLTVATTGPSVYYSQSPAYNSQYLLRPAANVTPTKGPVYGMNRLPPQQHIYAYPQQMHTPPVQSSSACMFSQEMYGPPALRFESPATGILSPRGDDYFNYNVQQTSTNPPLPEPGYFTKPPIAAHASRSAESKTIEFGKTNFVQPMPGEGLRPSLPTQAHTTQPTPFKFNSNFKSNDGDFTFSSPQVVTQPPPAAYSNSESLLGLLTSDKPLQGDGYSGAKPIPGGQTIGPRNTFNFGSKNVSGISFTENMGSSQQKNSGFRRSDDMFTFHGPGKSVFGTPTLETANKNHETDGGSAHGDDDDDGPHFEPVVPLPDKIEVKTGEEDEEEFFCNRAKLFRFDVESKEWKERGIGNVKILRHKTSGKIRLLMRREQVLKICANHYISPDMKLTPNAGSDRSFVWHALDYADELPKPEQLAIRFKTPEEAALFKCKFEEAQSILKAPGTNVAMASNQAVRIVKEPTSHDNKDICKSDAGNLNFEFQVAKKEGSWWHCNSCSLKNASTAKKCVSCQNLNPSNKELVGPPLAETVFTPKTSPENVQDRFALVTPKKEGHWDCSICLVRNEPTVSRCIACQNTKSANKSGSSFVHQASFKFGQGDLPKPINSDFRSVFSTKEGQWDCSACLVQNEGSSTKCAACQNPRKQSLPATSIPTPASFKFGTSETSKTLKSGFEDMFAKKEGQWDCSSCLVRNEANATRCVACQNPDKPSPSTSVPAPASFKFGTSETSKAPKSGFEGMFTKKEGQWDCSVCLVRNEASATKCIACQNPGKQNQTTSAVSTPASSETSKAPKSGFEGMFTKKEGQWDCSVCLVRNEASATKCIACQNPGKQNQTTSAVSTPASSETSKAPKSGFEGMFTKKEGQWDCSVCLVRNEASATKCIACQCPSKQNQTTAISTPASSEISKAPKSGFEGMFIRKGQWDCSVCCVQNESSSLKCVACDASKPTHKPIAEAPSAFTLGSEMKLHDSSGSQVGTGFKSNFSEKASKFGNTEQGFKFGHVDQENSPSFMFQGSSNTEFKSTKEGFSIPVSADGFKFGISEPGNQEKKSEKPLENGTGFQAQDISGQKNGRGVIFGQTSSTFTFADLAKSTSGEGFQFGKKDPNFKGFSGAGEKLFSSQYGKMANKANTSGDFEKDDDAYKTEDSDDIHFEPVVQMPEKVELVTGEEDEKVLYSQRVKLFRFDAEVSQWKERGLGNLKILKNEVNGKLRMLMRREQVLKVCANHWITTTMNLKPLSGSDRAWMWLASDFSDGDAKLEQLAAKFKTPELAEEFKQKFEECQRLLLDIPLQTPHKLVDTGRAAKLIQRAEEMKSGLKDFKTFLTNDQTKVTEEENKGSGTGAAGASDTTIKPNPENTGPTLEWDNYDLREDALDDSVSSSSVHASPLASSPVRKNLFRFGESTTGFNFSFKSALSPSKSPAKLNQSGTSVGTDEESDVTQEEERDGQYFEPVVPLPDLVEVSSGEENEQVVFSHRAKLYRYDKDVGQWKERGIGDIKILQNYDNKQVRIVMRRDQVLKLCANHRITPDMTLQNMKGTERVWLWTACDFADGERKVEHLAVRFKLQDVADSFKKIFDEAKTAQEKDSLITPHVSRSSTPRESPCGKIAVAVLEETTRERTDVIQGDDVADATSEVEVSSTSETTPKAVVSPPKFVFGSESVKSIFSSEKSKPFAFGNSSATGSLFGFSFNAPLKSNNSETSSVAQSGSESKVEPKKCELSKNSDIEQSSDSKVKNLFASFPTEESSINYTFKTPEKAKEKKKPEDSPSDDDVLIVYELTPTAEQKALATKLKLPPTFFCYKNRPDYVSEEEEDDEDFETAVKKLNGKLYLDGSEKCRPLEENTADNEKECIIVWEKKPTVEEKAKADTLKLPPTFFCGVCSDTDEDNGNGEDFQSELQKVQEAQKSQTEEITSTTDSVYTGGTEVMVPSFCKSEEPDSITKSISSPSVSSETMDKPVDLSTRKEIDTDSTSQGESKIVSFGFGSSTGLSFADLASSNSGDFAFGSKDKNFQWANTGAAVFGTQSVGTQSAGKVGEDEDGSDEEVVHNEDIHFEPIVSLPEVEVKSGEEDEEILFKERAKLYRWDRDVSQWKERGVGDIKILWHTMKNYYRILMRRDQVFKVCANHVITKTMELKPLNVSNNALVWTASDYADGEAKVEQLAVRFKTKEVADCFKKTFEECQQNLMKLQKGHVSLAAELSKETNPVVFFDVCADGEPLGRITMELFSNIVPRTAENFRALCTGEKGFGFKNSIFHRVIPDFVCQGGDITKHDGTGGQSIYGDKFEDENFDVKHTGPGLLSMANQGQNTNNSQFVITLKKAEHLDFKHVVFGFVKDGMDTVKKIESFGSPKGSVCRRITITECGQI
Chain of UniProt Q8IZQ5 (Q8IZQ5 whole entry, looked up): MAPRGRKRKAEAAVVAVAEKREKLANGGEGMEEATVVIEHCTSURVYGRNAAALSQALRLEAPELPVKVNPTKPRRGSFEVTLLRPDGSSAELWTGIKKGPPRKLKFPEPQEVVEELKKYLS

What follows are targets tested with CC[C@H](C)[C@@H](C(=O)N[C@@H]([C@@H](C)O)C(=O)N[C@@H](CC(C)C)C(=O)[C@]1(CO1)C)NC(=O)[C@H]([C@@H](C)CC)N(C)C(=O)C [epoxomicin] (assay: log2 fold change, soluble protein after heating vs DMSO (PISA); higher = thermal stabilisation; K562 cells, 10 uM, 30 min; active = over 0.2 and 3.5 SD of the protein, either way, in both replicates (recomputed)).
Summary of the method: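 Quantification of soluble protein used TMTpro 16plex LC-MS/MS, with channel sums equalised. Samples were the supernatant after 21,000xg for 90 min of pooled aliquots from K562 cells (2×10^6 cells/mL) treated with 10 μM compound for 30 min, heated for 3 min over 48°C-58°C, and extracted in PBS with 0.5% NP-40 at 4°C. Values, from duplicates, describe thermal stability against control samples on a log2 fold-change scale.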
RUNX1 isoform 8 (UniProt Q01196) showed a log2 fold change of -0.206. RPS12 (UniProt P25398) was tested, and the log2 fold change was -0.021. In the case of SLC18B1 (UniProt Q6NT16), the log2 fold change is reported as 0.022. SHROOM2 (UniProt Q13796) gave a log2 fold change of -0.136. For RNASEH2A (UniProt O75792), the log2 fold change was 0.061. In the case of RIPK1 (UniProt Q13546), the log2 fold change is reported as -0.01. With SERPINA7 (UniProt P05543) the log2 fold change was -0.68 (active). With SH3GL1 (UniProt Q99961) the log2 fold change was 0.008. For RMC1 (UniProt Q96DM3), the log2 fold change was -0.025. SGPL1 (UniProt O95470) showed a log2 fold change of -0.066. RSPRY1 (UniProt Q96DX4) showed a log2 fold change of 0.034. SELENOH (UniProt Q8IZQ5) showed a log2 fold change of 0.058. Work on SCD (UniProt O00767) yielded a log2 fold change of 0.109. Target SKP1 (UniProt P63208) has a log2 fold change of 0.034. Work on SENP6 (UniProt Q9GZR1) yielded a log2 fold change of -0.039. Target RPP25L (UniProt Q8N5L8) has a log2 fold change of -0.04. Target RHOA (UniProt P61586) has a log2 fold change of 0.049. RRS1 (UniProt Q15050) was tested, and the log2 fold change was -0.381. In the case of RPS2 (UniProt P15880), the log2 fold change is reported as -0.191. Work on RB1 (UniProt P06400) yielded a log2 fold change of 0.041. RBM12 (UniProt Q9NTZ6) showed a log2 fold change of 0.087. SASH1 (UniProt O94885) gave a log2 fold change of -0.075. Work on RCC1 isoform 2 (UniProt P18754) yielded a log2 fold change of 0.118. In the case of RBM26 isoform 2 (UniProt Q5T8P6), the log2 fold change is reported as 0.098. Target SETD3 (UniProt Q86TU7) has a log2 fold change of -0.024. Work on RANBP2 (UniProt P49792) yielded a log2 fold change of 0. RDH13 (UniProt Q8NBN7) showed a log2 fold change of 0.022. With SAAL1 (UniProt Q96ER3) the log2 fold change was 0.025. SDHAF2 (UniProt Q9NX18) was tested, and the log2 fold change was -0.057. RPS18 (UniProt P62269) showed a log2 fold change of -0.111. For RPTOR (UniProt Q8N122), the log2 fold change was 0.034. Work on RELA (UniProt Q04206) yielded a log2 fold change of 0.025. In the case of RPS6KA1 isoform 2 (UniProt Q15418), the log2 fold change is reported as 0.071. For RIOK3 (UniProt O14730), the log2 fold change was 0.072.
